# Where “and” joins values, the source holds several entries; their conditions need not be identical. Equal entries are not always repeated. Calls of active or inactive are those of the source.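 Rule for the calls, unless noted: active = compounds whose cell count with miR-34 switched on is under 0.7 times the count with it off; inactive = the rest.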
# Experiments:
# [1] = Wnt pathway potentiators raising nuclear beta-catenin – imaging, WNT3A-conditioned medium, mouse C2C12, NPC library, primary screen (AID 1117326; in the data active = nuclear beta-catenin stimulation mostly above about 4.2%, no sharp cut-off; inactive = mostly below about 10%); details: stronger effect = higher value
# [2] = stimulators of insulin release from INS-1E, primary screen, cell-based, 5 mM glucose, NPC library (AID 1117329;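 active = compound raises insulin release from rat beta cells at 5 mM glucose, no numeric limit stated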); details: rat INS-1E insulin secretion, at 10 µM, stronger effect = higher value
# [3] = growth inhibition of GSK3B-pretreated HCT116 cells – cell-based, CellTiter-Glo, 0.2 to 20 µM (AID 1117336;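 active = compounds lowering colon cancer cell viability after pretreatment blocking the GSK3B kinase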); details: HCT116 viability after GSK3B inhibitor, at 20 µM, stronger effect = higher value
# [4] = inhibition of endothelial tube formation, primary screen, imaging, VEGF stimulated, CD31 staining, tube area, NPC library (AID 1117340;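 active = compound that reduces growth-factor-driven endothelial tube area in a mixed cell culture, no cutoff stated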); details: VEGF-stimulated ADSC/ECFC co-culture, at 10 µM, stronger effect = higher value
# [5] = GLP1 release stimulators, primary, NCI-H716, NPC library (AID 1117341;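 active = compound raises GLP1 secretion from the human gut endocrine cells, with no numeric limit stated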); details: NCI-H716 cells, at 10 µM, stronger effect = higher value
# [6] = HCT116 colon cancer cell growth inhibition, primary screen, CellTiter-Glo luminescence, NPC library (AID 1117342;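 active = compounds that lower survival of HCT116 colon cancer cells in the luminescence readout, no numeric limit stated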); details: at 20 µM (top of the series)
# [7] = reduced SW480 viability measured with CellTiter-Glo, NPC library, primary (AID 1117343;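 active = compounds that lower viability of the colon cancer cells in the luminescence readout, with no numeric limit stated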); details: CellTiter-Glo luminescence; at 20 µM (top of the series) unless noted
# [8] = NPC library primary testing for decreased DLD-1 cell viability via CellTiter-Glo (AID 1117346;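 active = compounds that lower survival of DLD-1 colon cancer cells in the luminescence readout, no cutoff given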); details: DLD-1 viability, CellTiter-Glo luminescence; at 20 µM (top of the series)
# [9] = EMT-state selective cytotoxicity in co-culture – imaging, PC-3E GFP, TEM4-18 mCherry, primary screen (AID 1345086;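 active = compounds killing one labelled cell type while sparing the other, by normalised counts and ratio limits, not self-fluorescent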;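 for all read-outs here: cells exposed to compound for 72 h before imaging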;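 for red/green cell ratio (normalised): normalised mesenchymal count divided by normalised epithelial count so high means epithelial killing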); details: PC-3E GFP / TEM4-18 mCherry co-culture, imaging cell counts, at 1 µM; for red/green cell ratio (normalised): actives lie on both sides, counts scaled to control wells, 1 = unselective
# [10] = viability loss with induced miR-34 in A549 – imaging, A549 dox-inducible miR-34, nuclei and caspase counts, primary screen (AID 1347080); details: A549 miR-34 inducible, Hoechst nuclei count, 48 h
# [11] = biological target: NAD(+) hydrolase SARM1 (Homo sapiens) (UniProt Q6SZW1); assay: blocking NAD cleavage by SARM1 SAM-TIR – cell lysate, NAD-Glo luminescence (AID 1508614;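 active = compound whose remaining NAD level is above about 45 nM, limit read from the data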;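 note: higher remaining NAD means stronger inhibition of SARM1 NADase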); details: SAM-TIR HEK293T lysate NADase, at 1 µM, stronger effect = higher value
# [12] = compounds altering viability of human ES cells (AID 493140; call rule not given here;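 note: cells exposed to compounds for four days before counting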); details: human embryonic stem cell survival screen; stronger effect = higher value
# [13] = P. berghei load reduction in hepatocytes – cell-based, HepG2, luciferase luminescence, HepG2 viability, primary screen (AID 624349; in the data active = parasite load remaining mostly below about 12%, no sharp cut-off; inactive = mostly above about 10%;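 note: 100% = mean of DMSO negative control wells on the same plate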); details: P. berghei liver stage in HepG2, luciferase luminescence, concentration not given here; parasite load remaining: stronger effect = lower value; viability: measured here: HepG2 viability without parasites
# [14] = MELAS cybrid and Rieske KO viability enhancers – cell-based, MELAS cybrids, Rieske KO mouse fibroblasts, CellTiter-Glo, primary screen (AID 1508586;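 active = mean z-score across replicates of 1.96 or higher in either the MELAS or the Rieske mutant cell line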;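 note: z relative to plate mean and SD of compound and empty wells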); details: low glucose
# [15] = measured here: epithelial PC-3E GFP cell survival
# [16] = measured here: mesenchymal TEM4-18 mCherry cell survival
# [17] = stronger effect = lower value, cell number ratio, induced over uninduced
# [18] = measured here: relative caspase fold change +Dox/-Dox
# [19] = measured here: total cells with miR-34 induction, stronger effect = lower value
# [20] = measured here: total cells without miR-34 induction
# [21] = MELAS cybrid survival, CellTiter-Glo 48 h, stronger effect = higher value
# [22] = Rieske KO mouse fibroblast survival, CellTiter-Glo 72 h
# Chain of NAD(+) hydrolase SARM1 (Homo sapiens) (Q6SZW1 whole entry, looked up): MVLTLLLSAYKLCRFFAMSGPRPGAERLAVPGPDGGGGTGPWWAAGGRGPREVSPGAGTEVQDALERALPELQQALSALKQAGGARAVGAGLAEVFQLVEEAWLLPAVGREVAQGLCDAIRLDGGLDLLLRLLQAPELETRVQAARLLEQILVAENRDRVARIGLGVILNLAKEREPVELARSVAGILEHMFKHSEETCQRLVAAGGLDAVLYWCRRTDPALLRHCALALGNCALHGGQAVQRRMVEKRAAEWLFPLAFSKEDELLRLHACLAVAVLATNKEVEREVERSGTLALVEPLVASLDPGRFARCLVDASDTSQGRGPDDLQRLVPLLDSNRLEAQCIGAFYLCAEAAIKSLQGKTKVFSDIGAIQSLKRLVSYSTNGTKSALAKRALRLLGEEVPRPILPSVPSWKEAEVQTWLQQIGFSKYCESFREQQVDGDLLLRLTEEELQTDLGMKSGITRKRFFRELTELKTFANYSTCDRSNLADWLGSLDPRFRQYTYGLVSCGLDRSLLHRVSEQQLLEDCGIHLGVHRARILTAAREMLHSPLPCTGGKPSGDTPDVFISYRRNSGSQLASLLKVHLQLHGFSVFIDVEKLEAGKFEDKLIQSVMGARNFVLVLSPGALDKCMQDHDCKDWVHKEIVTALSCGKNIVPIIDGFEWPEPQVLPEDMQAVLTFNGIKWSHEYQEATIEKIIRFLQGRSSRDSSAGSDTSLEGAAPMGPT
structure (smiles),measurement,setting,value
O=S(=O)(O)CCCS(=O)(=O)O,nuclear beta-catenin stimulation,[1]; at 10 µM,-2.1% (inactive)
same,nuclear beta-catenin stimulation,"[1]; stimulation, at 2 µM",-0.3%
same,insulin secretion stimulation,[2],2.9% (inactive)
same,viability decrease,[3],-15.7% (inactive)
same,tube area decrease,[4],-1.1% (inactive)
same,GLP1 secretion stimulation,[5],-2.7% (inactive)
same,inhibition of viability,[6],-1.7% (inactive)
same,viability decrease (inhibition),[7],-9.3% (inactive)
same,viability decrease (inhibition),[8],-13.5% (inactive)
same,red/green cell ratio (normalised),[9],0.74 (inactive)
same,normalised cell number,[9]; [15],1.27
same,normalised cell number,[9]; [16],0.94
same,fold change,[10]; [17],0.939 (inactive)
same,fold change,[10]; [18],1.14
same,cell count,[10]; [19],9300
same,cell count,[10]; [20],9900
same,remaining NAD,[11],10 nM (inactive)
CCCNC(C)(C)COC(=O)c1ccccc1,survival,[12],15.2 (inactive)
same,parasite load remaining,[13],69.3% (inactive)
same,viability,[13],69.4%
same,nuclear beta-catenin stimulation,[1]; at 10 µM,0.1% (inactive)
same,nuclear beta-catenin stimulation,"[1]; stimulation, at 2 µM",0.2%
same,insulin secretion stimulation,[2],4.2% (inactive)
same,viability decrease,[3],0.2% (inactive)
same,tube area decrease,[4],6.5% (inactive)
same,GLP1 secretion stimulation,[5],4% (inactive)
same,inhibition of viability,[6],-3.5% (inactive)
same,viability decrease (inhibition),[7],42.3% (inactive)
same,viability decrease (inhibition),[8],25.6% (inactive)
same,red/green cell ratio (normalised),[9],1.13 (inactive)
same,normalised cell number,[9]; [15],1.15
same,normalised cell number,[9]; [16],1.29
same,fold change,[10]; [17],0.976 (inactive)
same,fold change,[10]; [18],0.64
same,cell count,[10]; [19],9410
same,cell count,[10]; [20],9640
same,z-score,[14]; [21],-0.122 (inactive)
same,z-score,[14]; [22],-0.0308
same,remaining NAD,[11],10 nM (inactive)
CN(C)CC/C=C1\c2ccccc2Sc2ccc(Cl)cc21,parasite load remaining,[13],79% (inactive) and 61.2% (inactive) and 17.9% (inactive)
same,viability,[13],83.4% and 97.6% and 84.5%
same,nuclear beta-catenin stimulation,[1]; at 10 µM,1.8% (inactive)
same,nuclear beta-catenin stimulation,"[1]; stimulation, at 2 µM",0.5%
same,insulin secretion stimulation,[2],20.8% (active)
same,viability decrease,[3],51.1% (active)
same,tube area decrease,[4],42.6% (active)
same,GLP1 secretion stimulation,[5],15.7% (inactive)
same,inhibition of viability,[6],94.8% (active)
same,viability decrease (inhibition),[7],127% (active)
same,viability decrease (inhibition),[8],98.6% (active)
same,red/green cell ratio (normalised),[9],1.04 (inactive)
same,normalised cell number,[9]; [15],1.11
same,normalised cell number,[9]; [16],1.16
same,fold change,[10]; [17],0.848 (inactive) and 0.855 (inactive)
same,fold change,[10]; [18],1.41 and 2.28
same,cell count,[10]; [19],6900 and 9070
same,cell count,[10]; [20],8140 and 10600
same,z-score,[14]; [21],0.287 (inactive)
same,z-score,[14]; [22],0.968
CN(C/C=C/c1ccccc1)Cc1cccc2ccccc12,survival,[12],21.7 (inactive)
same,parasite load remaining,[13],71.6% (inactive)
same,viability,[13],71.3%
same,nuclear beta-catenin stimulation,[1]; at 10 µM,2.1% (inactive)
same,nuclear beta-catenin stimulation,"[1]; stimulation, at 2 µM",1.8%
same,insulin secretion stimulation,[2],14.3% (inactive)
same,viability decrease,[3],86.7% (active)
same,tube area decrease,[4],-3.5% (inactive)
same,GLP1 secretion stimulation,[5],0.7% (inactive)
same,inhibition of viability,[6],85.3% (active)
same,viability decrease (inhibition),[7],95.4% (active)
same,viability decrease (inhibition),[8],74.5% (active)
same,red/green cell ratio (normalised),[9],1.01 (inactive)
same,normalised cell number,[9]; [15],1.19
same,normalised cell number,[9]; [16],1.2
same,fold change,[10]; [17],0.954 (inactive)
same,fold change,[10]; [18],0.94
same,cell count,[10]; [19],8810
same,cell count,[10]; [20],9230
same,z-score,[14]; [21],-0.0397 (inactive)
same,z-score,[14]; [22],-0.28
same,remaining NAD,[11],10 nM (inactive)
Cc1cc2nc3ccc(=[N+](C)C)cc-3sc2cc1N,nuclear beta-catenin stimulation,[1]; at 10 µM,21.6% (inactive)
same,nuclear beta-catenin stimulation,"[1]; stimulation, at 2 µM",1%
same,insulin secretion stimulation,[2],-0.6% (inactive)
same,viability decrease,[3],90.5% (active)
same,tube area decrease,[4],108% (active)
same,GLP1 secretion stimulation,[5],-3.7% (inactive)
same,inhibition of viability,[6],82.7% (active)
same,viability decrease (inhibition),[7],85% (active)
same,viability decrease (inhibition),[8],38.4% (inactive)
same,red/green cell ratio (normalised),[9],1.59 (inactive)
same,normalised cell number,[9]; [15],0.17
same,normalised cell number,[9]; [16],0.28
same,fold change,[10]; [17],1.11 (inactive)
same,fold change,[10]; [18],1.04
same,cell count,[10]; [19],2760
same,cell count,[10]; [20],2500
same,remaining NAD,[11],10 nM (inactive)
CN1C(=O)CC(c2ccccc2)C1=O (stereo not given),survival,[12],19.1 (inactive)
same,parasite load remaining,[13],94.6% (inactive)
same,viability,[13],73.1%
same,nuclear beta-catenin stimulation,[1]; at 10 µM,0.4% (inactive)
same,nuclear beta-catenin stimulation,"[1]; stimulation, at 2 µM",0.3%
same,insulin secretion stimulation,[2],-0.7% (inactive)
same,viability decrease,[3],4.95% (inactive)
same,tube area decrease,[4],-2.7% (inactive)
same,GLP1 secretion stimulation,[5],-0.4% (inactive)
same,inhibition of viability,[6],-5.7% (inactive)
same,viability decrease (inhibition),[7],54.4% (active)
same,viability decrease (inhibition),[8],12.9% (inactive)
same,red/green cell ratio (normalised),[9],0.99 (inactive)
same,normalised cell number,[9]; [15],1.01
same,normalised cell number,[9]; [16],1
same,fold change,[10]; [17],0.941 (inactive) and 0.972 (inactive)
same,fold change,[10]; [18],1.17 and 0.864
same,cell count,[10]; [19],9250 and 9510
same,cell count,[10]; [20],9830 and 9780
same,z-score,[14]; [21],0.397 (inactive)
same,z-score,[14]; [22],0.0941
same,remaining NAD,[11],10 nM (inactive)
S=C=Nc1ccc(N=C=S)cc1,nuclear beta-catenin stimulation,[1]; at 10 µM,16.4% (inactive)
same,nuclear beta-catenin stimulation,"[1]; stimulation, at 2 µM",-0.1%
same,insulin secretion stimulation,[2],3.2% (inactive)
same,viability decrease,[3],77.2% (active)
same,tube area decrease,[4],100% (active)
same,GLP1 secretion stimulation,[5],-3.9% (inactive)
same,inhibition of viability,[6],57% (active)
same,viability decrease (inhibition),[7],73.5% (active)
same,viability decrease (inhibition),[8],81.3% (active)
same,red/green cell ratio (normalised),[9],0.76 (inactive)
same,normalised cell number,[9]; [15],1.12
same,normalised cell number,[9]; [16],0.86
same,fold change,[10]; [17],0.826 (inactive)
same,fold change,[10]; [18],1.4
same,cell count,[10]; [19],7160
same,cell count,[10]; [20],8680
same,remaining NAD,[11],10 nM (inactive)
CCCCCCCCCCCCCCCC[N+](C)(C)CCN(Cc1ccc(OC)cc1)c1ncccn1,survival,[12],0.417 (inactive)
same,parasite load remaining,[13],24.3% (inactive)
same,viability,[13],77.4%
same,nuclear beta-catenin stimulation,[1]; at 10 µM,-5.4% (inactive)
same,nuclear beta-catenin stimulation,"[1]; stimulation, at 2 µM",0%
same,insulin secretion stimulation,[2],2.9% (inactive)
same,viability decrease,[3],100% (active)
same,tube area decrease,[4],110% (active)
same,GLP1 secretion stimulation,[5],79.6% (active)
same,inhibition of viability,[6],101% (active)
same,viability decrease (inhibition),[7],120% (active)
same,viability decrease (inhibition),[8],103% (active)
same,red/green cell ratio (normalised),[9],0.95 (inactive)
same,normalised cell number,[9]; [15],1.06
same,normalised cell number,[9]; [16],1
same,fold change,[10]; [17],0.797 (inactive)
same,fold change,[10]; [18],1.23
same,cell count,[10]; [19],4700
same,cell count,[10]; [20],5900
same,z-score,[14]; [21],-2.42 (inactive)
same,z-score,[14]; [22],1.31
same,remaining NAD,[11],10 nM (inactive)
CC(=O)Nc1c(I)c(NC(C)=O)c(I)c(C(=O)O)c1I,parasite load remaining,[13],58.9% (inactive)
same,viability,[13],109%
same,nuclear beta-catenin stimulation,[1]; at 10 µM,1.6% (inactive)
same,nuclear beta-catenin stimulation,"[1]; stimulation, at 2 µM",7.7%
same,insulin secretion stimulation,[2],1.5% (inactive)
same,viability decrease,[3],2.3% (inactive)
same,tube area decrease,[4],-9.3% (inactive)
same,GLP1 secretion stimulation,[5],4.3% (inactive)
same,inhibition of viability,[6],2% (inactive)
same,viability decrease (inhibition),[7],-30.8% (inactive)
same,viability decrease (inhibition),[8],-0.9% (inactive)
same,red/green cell ratio (normalised),[9],1.17 (inactive)
same,normalised cell number,[9]; [15],1.02
same,normalised cell number,[9]; [16],1.19
same,fold change,[10]; [17],0.866 (inactive)
same,fold change,[10]; [18],2.21
same,cell count,[10]; [19],11200
same,cell count,[10]; [20],13000
same,z-score,[14]; [21],0.0135 (inactive)
same,z-score,[14]; [22],0.624
same,remaining NAD,[11],10 nM (inactive)

# — PubChem BioAssay
